# From PubChem BioAssay (NCATS)
# Records with an inconclusive call do not appear. A number with no mark means an inactive call. Active and inactive are the calls of the source. Calls come from the whole dose curve; as a rule, active = well fitted inhibition curve with a large enough effect; inconclusive = small, poorly fitted or top-dose-only effect, or effect the other way; inactive = flat fitted curve, though single readings scatter.
# Target: D(1A) dopamine receptor (Homo sapiens) (UniProt P21728)
# Assay: HTS Assay for Allosteric Agonists of the Human D1 Dopamine Receptor: Primary Screen for Antagonists (AID 488983); note: nearly all actives have a fitted effect of over 65% in size
# Details: D1 receptor cell assay, antagonist mode, qHTS titration; series mostly up to 41.8 µM; activity change, negative = inhibition: at the top concentration
# Excerpt: Dopamine receptors (DARs) are involved in the etiology and/or therapy of a number of neuropsychiatric and endocrine disorders. For instance, all receptor-based antiparkinsonian drugs work via stimulating the […] DAR subtype whereas all FDA-approved antipsychotic agents are antagonists of this receptor. […] There are three different types of allosteric modulators that we are seeking, two of which will stimulate or augment receptor signaling, allosteric agonists and potentiators, while the third, allosteric antagonists, will attenuate receptor signaling. The present primary screening assay measures compound agonism by tracking calcium flux in a […], inducible Hek293 Trex D1 cell line.
# Freshly passaged cells are plated in 1536 well black, clear bottom plates at a density of 4000 cells/well in 3 ul of complete media containing 1x tetracycline inducer. After an overnight incubation at 30 C in 5% CO2, cells are loaded with 2 ul of the no wash Calcium Assay Kit (ABD Bioquest) and incubated at room temperature for 30 to 90 minutes. A 10 cycle (1 second/cycle) baseline measurement is taken and then the FDSS online 1536 pintool delivers 23 nl of compound library (as well as dopamine controls) to the plate. The plate is measured for kinetically at 1 cycle/sec for 180 seconds and is considered to be the agonist portion of the assay (eg, compounds which activate a positive calcium response during this portion are flagged as potential agonists). Following the 180 second read, 1 ul of an EC80 of dopamine is delivered by an onboard pipette head. Measurements are taken kinetically for an additional 180 seconds.
# % is set by controls: 0 for no effect and ±100 for the full control effect; potency is the fitted concentration of half-maximal effect.
# D(1A) dopamine receptor (Homo sapiens), sequence (P21728 whole entry, looked up): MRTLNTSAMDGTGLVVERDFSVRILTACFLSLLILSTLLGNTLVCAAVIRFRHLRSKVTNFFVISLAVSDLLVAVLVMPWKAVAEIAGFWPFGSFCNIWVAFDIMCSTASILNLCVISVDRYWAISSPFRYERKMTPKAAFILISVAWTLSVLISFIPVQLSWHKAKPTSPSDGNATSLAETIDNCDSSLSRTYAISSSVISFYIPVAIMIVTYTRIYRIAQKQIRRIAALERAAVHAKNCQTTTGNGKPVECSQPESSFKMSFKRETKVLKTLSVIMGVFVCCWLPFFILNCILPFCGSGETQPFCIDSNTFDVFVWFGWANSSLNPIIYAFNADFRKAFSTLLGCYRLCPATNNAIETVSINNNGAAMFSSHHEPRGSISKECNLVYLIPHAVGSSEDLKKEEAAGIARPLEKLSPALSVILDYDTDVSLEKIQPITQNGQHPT
Structure (SMILES),Potency,"activity change, negative = inhibition [%]"
COC(=O)[C@@H]1[C@H]2C[C@H]3c4[nH]c5ccccc5c4CCN3C[C@@H]2CC[C@@H]1O,17.8 µM (active),
Cc1cccc(C)c1OCC(C)N (centres undefined),,3.11
CC(=O)c1ccc(S(=O)(=O)NC(=O)NC2CCCCC2)cc1,,12.4
CC1(C)CCC2=C(O1)c1ccccc1C(=O)C2=O,,20.8
COc1ccc(Cc2nccc3cc(OC)c(OC)cc23)cc1OC,,1.93
O=C1NC(=O)C(c2ccccc2)(c2ccccc2)N1,,16.8
Clc1ccc(C(c2ccc(Cl)cc2)n2cc[n+](CC(OCc3ccc(Cl)cc3Cl)c3ccc(Cl)cc3Cl)c2)cc1 (centres undefined),,-6.66
O=C1NCC2(CCN(CCc3ccccc3)CC2)O1,,-5.91
CC(=O)O[C@]1(C(C)=O)CC[C@H]2[C@@H]3C=C(Cl)C4=CC(=O)[C@@H]5C[C@@H]5[C@]4(C)[C@H]3CC[C@@]21C,,12.6
Clc1ccc(Cn2c(CN3CCCC3)nc3ccccc32)cc1,,23.3
CCN1CCC[C@H]1CNC(=O)c1cc(S(N)(=O)=O)ccc1OC,,-28.6
O=c1cc(-c2ccc(O)cc2)oc2cc(O)cc(O)c12,,-6.18
O=c1c(-c2ccc(O)cc2)coc2cc(O)ccc12,,-9.58
CCn1cc(C(=O)O)c(=O)c2ccc(C)nc21,,0.476
CC/C(=C(\c1ccccc1)c1ccc(OCCN(C)C)cc1)c1ccccc1,,-27.2
CC(C)OC(=O)C(C)(C)Oc1ccc(C(=O)c2ccc(Cl)cc2)cc1,,5.81
COc1ccccc1N1CCN(CCCNc2cc(=O)n(C)c(=O)n2C)CC1,,2.59

Structure (SMILES),Potency,"activity change, negative = inhibition [%]"
CCN(CC)C(=O)c1ccc(O)c(OC)c1,,-2.85
CN(C)CCC(c1ccccc1)c1ccccn1 (centres undefined),,8.3
CCN(CC)CCNC(=O)c1ccc(N)cc1,,11.3
NCCS,,5.35
CCN(CC)CCOC(=O)c1ccc(N)cc1,,12.1
CC(C)NCC(O)COc1cccc2[nH]ccc12 (centres undefined),,8.23
CCCCC1C(=O)N(c2ccccc2)N(c2ccccc2)C1=O,,7.68
C[N+](C)(C)CC(=O)O,,-3.58
CC(=O)N[C@@H](CS)C(=O)O,,16.4
NC(N)=Nc1nc(CSCC/C(N)=N/S(N)(=O)=O)cs1,,8.45
O=C(NCCN1CCOCC1)c1ccc(Cl)cc1,,11.7
COc1cccc(-c2cc(=O)c3ccccc3o2)c1N,,3.29
O=C(O)CCc1nc(-c2ccccc2)c(-c2ccccc2)o1,,-4.14
C[N+](C)(C)CCCCCC[N+](C)(C)C,inactive,
CCCCCN(C)CCC(O)(P(=O)(O)O)P(=O)(O)O,,4.52
CC(=O)CCCCn1c(=O)c2c(ncn2C)n(C)c1=O,,-9
CCCNC(=O)NS(=O)(=O)c1ccc(Cl)cc1,,7.36
